In the supplement of paper PMC6953052:
Where “and” joins values, the source holds several entries; their conditions need not be identical. Equal entries are not always repeated. ± gives the standard deviation of the averaged measurements. The full ranking holds about 1,700 compounds; the median of “fraction of GFP-LC3-positive cells (≥5 vesicles/cell)” is about 0.43, and the highest 2% start at about 0.81. The sample holds the highest values, similar compounds and a random draw of the others, so the mix is not that of the screen.

tested on: CbCln3 Δex7/8/Δex7/8 GFP-LC3 cerebellar neuronal cells; assay: fraction of GFP-LC3-positive cells (≥5 vesicles/cell); higher = more autophagosome accumulation
In short: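 In 384-well plates at 2 × 10^3 cells per well, GFP-LC3-expressing wild-type or mutant CbCln3 cerebellar cells took ~50 nL of compound in DMSO by pin transfer, in duplicate, for 24 h at 33 °C. Staining with Hoechst 33342 and LysoTracker Red over the final 30 min preceded fixation in 3.2% PFA and imaging of three fields per well at 10×. CellProfiler then counted GFP-LC3 vesicles in each cell, and out-of-focus images were dropped before the fraction of cells with 5 or more vesicles was averaged over duplicates.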

Structure (SMILES)	fraction of GFP-LC3-positive cells
CCCCC(CC)CNC(=N)NC(=N)NCCCCCCNC(=N)NC(=N)NCC(CC)CCCC.Cl.Cl (configuration not stated) [Alexidine dihydrochloride]	0.537
CCCNC(C)C(=O)Nc1ccccc1C.Cl (configuration not stated) [Prilocaine hydrochloride]	0.359
C=CCOc1ccccc1OCC(O)CNC(C)C.Cl (configuration not stated) [Oxprenolol hydrochloride]	0.366
Cl.OCCN1CCN(CC/C=C2/c3ccccc3Sc3ccc(Cl)cc32)CC1 [Zuclopenthixol hydrochloride]	0.542
O=c1cc(-c2ccc(O)cc2)oc2cc(O)cc(O)c12 [Apigenin]	0.432
CCCCCC(=O)/C=C/[C@H]1[C@H](O)CC(=O)[C@@H]1C/C=C\CCCC(=O)O [15-Keto-prostaglandin E2]	0.471
NS(=O)(=O)c1cc2c(cc1Cl)N=C(CSCc1ccccc1)NS2(=O)=O [Benzthiazide]	0.293
CS(=O)(=O)Nc1ccc([N+](=O)[O-])cc1Oc1ccccc1 [Nimesulide]	0.391
CC(C)NC[C@H](O)c1ccc(O)c(O)c1.Cl [(-)-Isoproterenol hydrochloride]	0.349
CN(C(=O)C(Cl)Cl)c1ccc(OC(=O)c2ccco2)cc1 [Diloxanide furoate]	0.372
Cl.c1ccc2c(c1)CCCC2C1=NCCN1 (configuration not stated) [Tetrahydrozoline hydrochloride]	0.357
CC(C)C[C@H](NC(=O)[C@H]1CCCN1C(=O)OCc1ccccc1)C(=O)NCC(=O)NO	0.442
CN(C)CCCn1cc(C2=C(c3c[nH]c4ccccc34)C(=O)NC2=O)c2ccccc21	0.583 and 0.599
Cn1cc(C2=C(c3cn(CCCSC(=N)N)c4ccccc34)C(=O)NC2=O)c2ccccc21	0.854 ± 0.15
CN(C)CCC=C1c2ccccc2C=Cc2ccccc21.Cl [Cyclobenzaprine hydrochloride]	0.513
CC[C@]1(O)C[C@@H]2CN(CCc3c([nH]c4ccccc34)[C@@](C(=O)OC)(c3cc4c(cc3OC)N(C)[C@H]3[C@@](O)(C(=O)OC)[C@H](OC(C)=O)[C@]5(CC)C=CCN6CC[C@]43[C@@H]65)C2)C1.O=S(=O)(O)O [vinblastine]	0.848
CC/C=C\C/C=C\C/C=C\CCCCCCCCCCCC(=O)O	0.417
CC/C=C\C/C=C\C/C=C\CCCCCCCCCCCC(=O)O [Docosatrienoic acid (22:3 N-3)]	0.466
CC/C=C\C/C=C\C/C=C\CCCCCCCCCCCC(=O)O [Docosatrienoic acid (22:3 n-3)]	0.541

Structure (SMILES)	fraction of GFP-LC3-positive cells
CC[N+](C)(C)c1cccc(O)c1.[Cl-] [Edrophonium chloride]	0.407
CC(C)NNC(=O)c1ccncc1.O=P(O)(O)O [Iproniazide phosphate]	0.489
CNCCCN1c2ccccc2CCc2ccccc21.Cl [Desipramine hydrochloride]	0.486
CN(C)CCOC(C)(c1ccccc1)c1ccccn1.O=C(O)CCC(=O)O (configuration not stated) [Doxylamine succinate]	0.314
O=C(NCC1CCCCN1)c1cc(OCC(F)(F)F)ccc1OCC(F)(F)F (configuration not stated)	0.524
c1ccc2[nH]c(-c3cscn3)nc2c1 [Tiabendazole]	0.326
CC[C@H]1[C@@H]2C=C[C@@H]3[C@H]4C/C=C\C(=O)NCCC[C@@H]5NC(=O)C(=C5O)C(=O)CC[C@@H]4C[C@@H]3[C@H]2C[C@H]1C [Ikarugamyin]	0.921
CCCCCCCC/C=C\CCCCCCCC(=O)NCCc1ccc(O)c(O)c1 [Oleoyl dopamine]	0.611
CCCCC/C=C\C=C\C(O)CCCCCCCC(=O)O (racemic)	0.29
CCOC(=O)[C@H](CCc1ccccc1)N[C@@H](C)C(=O)N1CCC[C@H]1C(=O)O.O=C(O)/C=C\C(=O)O [Enalapril maleate]	0.395
CCCCC[C@H](O)/C=C/C=C/C=C/[C@H](O)C/C=C\CCCC(=O)O [8(R),15(S)-DiHETE all trans]	0.298
CC[N+](CC)(CC)CCC(O)(c1ccccc1)C1CCCCC1.[Cl-] (configuration not stated) [Tridihexethyl chloride]	0.44
CCCCCCCCCCCCCCCCOC[C@H](COP(=O)([O-])OCC[N+](C)(C)C)OC(=O)NC	0.4228 ± 0.0025
NC(=O)N/N=C/c1ccc([N+](=O)[O-])o1 [Nitrofural]	0.493
CCC1NC(=O)c2cc(S(N)(=O)=O)c(Cl)cc2N1 (configuration not stated) [Quinethazone]	0.417
CN(C)CCCSC(=N)N.Cl.Cl [Dimaprit dihydrochloride]	0.45
Nc1nc(=O)[nH]cc1F [Flucytosine]	0.296
Cl.Clc1ccccc1CN1CCc2sccc2C1 [Ticlopidine hydrochloride]	0.403
